Screens as filed in PubChem.
esBAF inh = blocks esBAF chromatin remodeling in mouse ES cells; Bmi1-luciferase knock-in reporter, 24 h; 100% = twice the neutral-well signal; reporter increase, % at 12.5 µM; 2% of 350,000 active; in the data active means activation above about 40%;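 further: 0% = median of the plate's neutral control wells and 100% = double that signal; a rise in the Bmi1 reporter signal indicates esBAF inhibition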
GAA850 FXN act = activators of GAA850 frataxin (FXN) promoter | AID 540364 | 0.56% of 360,000 active | activation, % at 6 µM | HEK293 lucGAA850 FXN promoter luciferase reporter, 24 h; percent of 10 µM SAHA response;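 active means activation above the average of all compounds screened plus 3 SD, cutoff fixed separately per campaign, cut at about 7.5% in these data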;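 further: 0% = DMSO wells and 100% = 10 µM SAHA wells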
Wnt bcat act = Wnt/beta-catenin pathway activation; Wnt/beta-catenin reporter cell assay, activator, plate reader; activation, % at 9.35 µM; 1.2% of 300,000 active; AID 743398; in the data active means activation above about 30%, passing the limit was not always enough;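 further: 0% = neutral control wells and 100% = positive control wells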
MITF TRPM1 HTS = activators of MITF-driven TRPM1 promoter activity in SK-MEL-5 cells. SK-MEL-5 TRPM1-promoter luciferase, 24 h; % of positive control, neutral wells = 0. activation, % at 12.5 µM. 0.75% of 300,000 active. AID 588334;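 active means mean activation of at least 80% with every replicate also reaching 80%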;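 further: 0% = neutral control wells and 100% = parthenolide positive control wells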
Statin myotox sup = suppressors of simvastatin-induced myotoxicity in C2C12 myotubes; ATP luminescence, 48 h; scaled: DMSO 0, geranylgeraniol control 100; rescue of ATP level, % at 7.49 µM; 0.78% of 330,000 active; AID 602340;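 active means mean ATP rescue above about 67%, or every replicate alone reaching that limit, limit read from the data, passing the limit was not always enough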;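 further: myotubes were challenged with 10 µM simvastatin during compound exposure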
The depositor's hits bear a star; ? = inconclusive; · = not tested or not shown; ! = not active in a repeat. Hits are enriched below; roughly 3.3% of the tested compounds scored in any of these assays.

SMILES	esBAF inh	GAA850 FXN act	Wnt bcat act	MITF TRPM1 HTS	Statin myotox sup
Cc1ccc2nc(/C(C#N)=C\c3ccc(N4CCOCC4)o3)[nH]c2c1	·	3	·	74	·
C[C@H](CO)N1C[C@H](C)[C@H](CN(C)Cc2ccccc2)Oc2ccc(NC(=O)Nc3ccc4c(c3)OCO4)cc2CC1=O	2	·	·	·	3
C=CCn1c(=O)c(C#N)cc2c(=O)n3ccccc3nc21	-7	3	-1	7	-1
COc1cc2c(C(=O)N3CCN(C)CC3)c(C)oc2cc1Br	-8	0	·	4	2
CO[C@H]1CN(C)C(=O)c2ccc(NC(C)=O)cc2OC[C@@H](C)N(S(=O)(=O)c2cn(C)cn2)C[C@@H]1C	-5	·	·	·	7
C[C@H](CO)N1C[C@H](C)[C@@H](CN(C)S(=O)(=O)c2cccs2)OCCCC[C@H](C)Oc2ccc(NC(=O)CCC(F)(F)F)cc2C1=O	3	·	·	·	·
COc1ccc(NC(=O)C2C(=O)N(CCO)C3(C)CC2c2ccccc2O3)cc1 (stereo not given)	26*!	0	5	2	·
Cc1ccc(S(=O)(=O)NNC(=O)c2snnc2C)cc1	-3	0	0	9	128*
C[C@@H]1CN([C@H](C)CO)C(=O)Cc2cc(NS(=O)(=O)c3ccc(F)cc3)ccc2O[C@H]1CN(C)CC1CCCCC1	4	·	·	·	108*
O=C(Cn1c(=O)[nH]n(-c2ccccc2)c1=O)N1CCCc2ccccc21	-8	0	-6	-3	86*
COc1cccc(-c2cc(C(=O)NC3CCCC3)no2)c1	·	2	·	54	·
O=C(/C=C/c1ccc(O)c(O)c1)OC(Cc1ccc(O)c(O)c1)C(=O)O (stereo not given)	10	-1	0	·	2
Cc1nc(NC(=O)CN2CCOCC2)sc1-c1ccccc1	50*	3	14	53	-49
Cc1cc(C)cc(NC(=O)Nc2ccc(N3CCCCC3)cc2)c1	·	5	39*	·	·
Cc1cc2ncc(-c3ccc(Cl)cc3)c(N)n2n1	62*	3	13	?	9
c1ccc2oc(-c3ccc4nc[nH]c4c3)nc2c1	47*	2	·	98*	-1
O=C(c1ccc(-c2ccccc2Cl)o1)N1CCN(S(=O)(=O)c2cccs2)CC1	·	5	10	87*	·
COc1ccc(NC(=O)c2cc3ccccc3oc2=O)c(OC)c1	47*	4	27	·	-12
Cc1occc1C(=O)N/N=C/c1ccc(OCc2ccccc2)cc1	54*	5	38*	·	-24
Cc1ccn2c(=O)nc(SCC(=O)NCc3ccccc3)nc2c1	2	0	0	-6	0
O=C(/C=C/c1ccccc1Cl)Nc1ccccc1	·	2	45*	·	·
COc1cc2c(cc1NCc1ccc3c(c1)OCO3)oc1ccccc12	23	1	1	38	-8
C[C@@H]1CCCCO[C@H](CN(C)S(=O)(=O)c2ccccc2)[C@H](C)CN([C@@H](C)CO)C(=O)c2cc(NC(=O)CCC(F)(F)F)ccc2O1	9	·	·	·	·
O=c1ccn(-c2cccc(C(F)(F)F)c2)nc1-c1ccn(-c2cccc(Cl)c2)n1	-1	11*	·	-9	-2
C=CCn1c(C)cc(C(=O)CSc2nc3ccccc3c(=O)[nH]2)c1C	12	4	44*	16	-23
SMILES	esBAF inh	GAA850 FXN act	Wnt bcat act	MITF TRPM1 HTS	Statin myotox sup
O=C(Nc1ccc2c(c1)N(S(=O)(=O)c1cccs1)CCC2)c1c(F)cccc1F	-2	1	2	-5	-8
CNC(=O)/C(C#N)=C/c1ccc(-c2ccc(Cl)cc2)o1	80*	7	7	26	-1
O=C(Nc1ccccc1)c1ccc(CSc2ncccn2)cc1	3	4	·	41	-25
COc1ccc(S(=O)(=O)N[C@@H]2CC[C@@H](CC(=O)N3CCc4ccccc4C3)O[C@@H]2CO)cc1	3	·	·	·	1
C[C@H]1CN([C@@H](C)CO)C(=O)c2cc(NC(=O)c3ccncc3)ccc2O[C@@H]1CN(C)C(=O)Nc1ccc(C(F)(F)F)cc1	-4	·	·	·	6
Cc1c(C(=O)c2ccccc2)oc2ccc3ccccc3c12	40	4	50*	·	-6
CO[C@H]1CN(C)C(=O)c2cc(NC(=O)NC(C)C)ccc2OC[C@@H](C)N(Cc2ccccn2)C[C@H]1C	0	·	·	·	-8
CN(C)c1cccc(C(=O)OCC(=O)N(Cc2ccccc2)C2CCS(=O)(=O)C2)c1 (stereo not given)	46*	2	-2	6	3
NC(=O)c1ccsc1NC(=O)COC(=O)c1c(F)cccc1Cl	112*	2	22	67	-1
Cc1ccc(S(=O)(=O)Nc2cccc3c2O[C@@H](CN(C)C(=O)Nc2ccc(F)cc2)[C@H](C)CN([C@H](C)CO)C3=O)cc1	-4	·	·	·	17
O=C(O)C[C@H]1C[C@H]2c3cc(NC(=O)c4ccc5c(c4)OCO5)ccc3O[C@H]2[C@@H](CO)O1	-8	·	·	·	-2
O=C(Nc1cccc(O)c1)c1ccc(NC(=O)c2cccs2)cc1	·	2	0	103*	·
C[C@H](CO)N1C[C@H](C)[C@H](CN(C)S(=O)(=O)c2ccc(Cl)cc2)Oc2c(NC(=O)C3CCCCC3)cccc2C1=O	28	·	·	·	2
Cc1ccc(C(=O)NCC(=O)Nc2ccc3c(c2)CCC3)cc1C	6	5	0	-5	2
CSc1nc2sc3c(c2c(=O)n1C)CCCC3	45*	4	·	54	-5
O=C(COC(=O)c1n[nH]c2ccccc12)NC(=O)NCc1ccco1	-2	0	·	-9	73*
CC(C)NC(=O)N(C)C[C@@H]1Oc2ccc(NC(=O)c3ccncc3)cc2C(=O)N([C@H](C)CO)C[C@H]1C	-4	·	·	·	-7
COc1ccc2nc(NC(=O)CCNC(=O)c3ccco3)sc2c1	45*	2	42*	110*	8
CCN1[C@@H]2c3ccc(-c4cccc(F)c4)c(=O)n3C[C@@H]2[C@@H](CO)[C@@H]1C(=O)N(C)C	-1	·	·	·	-7
C[C@H](CO)N1C[C@H](C)[C@@H](CN(C)C(=O)Nc2ccc3c(c2)OCO3)Oc2cc(C3=CCCCC3)ccc2S1(=O)=O	7	·	·	·	-11
O=C(Nc1ccc(Cl)cc1)OCc1ccccn1	77*	2	54*	·	-5
CS(=O)(=O)N1CCc2cc(C(=O)Nc3ccc(Br)cc3)ccc21	48*	3	-2	19	-9
COc1cc(O)cc2occ(-c3ccc(O)cc3)c(=O)c12	26	0	-1	18	-3
COc1cc(SC)ccc1C(=O)Nc1ccncc1	·	3	27	-8	·
Cc1ccc(C(=O)NCCc2c[nH]c3ccccc23)c(C)c1	71*	5	24	76	-6
CNc1ncc(C(=O)c2ccc(-c3ccccc3)cc2)s1	·	-1	41*	77	·
COc1ccc(-n2ncc3c(Nc4cccc(C)c4)ncnc32)cc1	35	7	-3	120*	-72
COc1ccc(-c2oc3cc(OC(C)=O)cc(OC(C)=O)c3c(=O)c2OC)cc1	23	-2	1	11	-5
O=C(OCc1ccc(Cl)c(Cl)c1)c1ccc[nH]1	50*	5	12	56	17
COc1cccc(/C=N/Nc2ccccc2C(=O)O)c1O	4	4	35*	26	31
